Each structure is given as a SMILES string. The source made the active and inactive calls. A call without a number means that no potency is given here. The call rests on the fitted dose curve.
Potency means the concentration at half of the fitted maximal effect.

In this test the target is Estrogen receptor (Homo sapiens) (UniProt P03372). The test is described as follows: qHTS assay to identify small molecule agonists of the estrogen receptor alpha (ER-alpha) signaling pathway in the presence of an antagonist (AID 1259383). Further: nearly all actives have a fitted effect of over 15% in size. Particulars: VM7Luc4E2 cells, ERE-luciferase, +ICI-182,780, 22 h; series mostly up to 92.4 µM. The source says: National Center for Advancing Translational Sciences [NCATS] NIH Chemical Genomics Center [NCGC] U.S. Environmental Protection Agency [EPA] National Institutes of Environmental Health Sciences [NIEHS] National Toxicology Program [NTP] Assay overview: Estrogen receptor (ER), a member of nuclear hormone receptor plays an important role in development, metabolic homeostasis and reproduction. Two subtypes of ER, ER-alpha and ER-beta, have similar expression patterns with some uniqueness in both types. Endocrine disrupting chemicals (EDCs) and their interactions with steroid hormone receptors like ER causes disruption of normal endocrine function. Therefore, it is important to understand the effect of environmental chemicals in ER signaling pathway. For identifying ER agonists, VM7Luc4E2 cell line has been used in the current assay. VM7Luc4E2 cell line (provided by Denison MS, University of California) endogenously expresses full-length ER-alpha and is stably transfected with a plasmid containing four estrogen responsive elements (ERE) upstream of a luciferase reporter gene. This current screening for measuring luciferase reporter gene activity using VM7Luc4E2 cells against Tox21 10K library collection is a confirmation study on agonist mode screening in presence of ER-antagonist (ICI-182,780) at 10.0nM final concentration.
Estrogen receptor (Homo sapiens), sequence (P03372 whole entry, looked up): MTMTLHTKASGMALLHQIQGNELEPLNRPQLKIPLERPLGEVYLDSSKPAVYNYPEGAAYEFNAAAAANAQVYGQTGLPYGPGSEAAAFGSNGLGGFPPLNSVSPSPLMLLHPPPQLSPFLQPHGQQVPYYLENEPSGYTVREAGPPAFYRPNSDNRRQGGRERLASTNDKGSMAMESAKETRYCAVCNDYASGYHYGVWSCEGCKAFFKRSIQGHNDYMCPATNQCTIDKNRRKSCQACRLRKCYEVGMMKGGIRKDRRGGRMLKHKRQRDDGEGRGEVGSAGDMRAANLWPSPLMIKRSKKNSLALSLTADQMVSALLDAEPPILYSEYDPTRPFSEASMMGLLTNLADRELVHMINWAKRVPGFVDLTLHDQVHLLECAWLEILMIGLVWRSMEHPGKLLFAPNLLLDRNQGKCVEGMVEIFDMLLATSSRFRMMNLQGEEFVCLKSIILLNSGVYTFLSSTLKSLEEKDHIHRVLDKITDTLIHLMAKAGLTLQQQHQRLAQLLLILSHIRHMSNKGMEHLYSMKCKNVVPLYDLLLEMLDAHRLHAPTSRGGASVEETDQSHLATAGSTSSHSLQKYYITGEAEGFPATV
Assay Protocol Summary: VM7Luc4E2 cells were cultured in phenol red free assay medium containing 10% charcoal stripped FBS for 5 days prior to the assay. The cells were dispensed at 4,000 cells in 4uL of assay medium per well into white wall/solid-bottom 1536-well plates (Corning Life Sciences, Corning, NY) using a Multidrop Combi (Thermo Fisher Scientific Inc., Waltham, MA) dispenser. After the assay plates were incubated at 37C and 5% CO2 for 24hr, 1uL of 10.0nM (final concentration) ICI-182,780 or assay buffer was added using two separate tips of Flying Reagent Dispenser (FRD, Aurora Discovery, San Diego, CA). Then 23nL of compounds dissolved in DMSO at 15 concentrations and positive controls or DMSO only was transferred to the assay plates by a Pintool station (Wako, San Diego, CA). The assay plates were incubated at 37C and 5% CO2 for 22hr. For luciferase read, 4uL/well ONE-Glo reagent (Promega Corporation, Madison, WI) was added to each well using FRD and after 30min incubation at room temperature, luminescence signal was measured on ViewLux plate reader (PerkinElmer, Shelton, CT).
For orientation: Quantitative high-throughput screening tests each substance at several concentrations.
For the compound `CCCCCCCC(=O)Oc1c(Br)cc(C#N)cc1Br`, the Potency result is “inactive”.
Take `COC(=O)CC(C(C)=O)C(=O)OC` (stereo not given): the Potency result was “inactive”.
The same measure for `O=c1[nH]c2cc(C(F)(F)F)c(N3CCOCC3)cc2n(CP(=O)(O)O)c1=O`: “inactive”; for `O=[N+]([O-])C1(Br)COCOC1`: “inactive”.
Regarding `CCOc1ncc(F)c(=O)[nH]1`, the Potency result was “inactive”.
The same measure for `N[C@@H](Cc1cc(I)c(O)c(I)c1)C(=O)O`: “inactive”.
For the compound `CCC(CO)(CO)CO`, the Potency entry is “inactive”.
The same measure for `Nc1cccc2c(N)cccc12`: “inactive”; for `Cc1ccc(NC(=O)N(C)C)cc1NC(=O)N(C)C`: “inactive”.
For `CSCC[C@H](NC(=O)[C@H](Cc1c[nH]c2ccccc12)NC(=O)CCNC(=O)OC(C)(C)C)C(=O)N[C@@H](CC(=O)O)C(=O)N[C@@H](Cc1ccccc1)C(N)=O` the value was “inactive”.
The same measure for `CN1CCCN(C(c2ccccc2)c2ccc(Cl)cc2)CC1` (stereo not given): “inactive”; for `COc1cc(C(C)=O)ccc1OCCCN1CCC(c2noc3cc(F)ccc23)CC1`: “inactive”.
With `CCOC(=O)N1CCC(Nc2ccc(Cl)cc2N)CC1`, the Potency result is “inactive”.
The same measure for `COc1ccc(CCN(C)CCCN2CCc3cc(OC)c(OC)cc3CC2=O)cc1OC`: “inactive”; for `CC(C)(C)CCCCCCOC(=O)c1ccccc1C(=O)OCCCCCCC(C)(C)C`: “inactive”; for `CS(=O)(=O)c1ccc([C@@H](C[C@H]2CCC(=O)C2)C(=O)Nc2cnccn2)cc1Cl`: “inactive”.
Regarding `COc1cc(S(=O)(=O)Nc2ccccc2)c(OC)cc1N`, the Potency result is “inactive”.
The same measure for `O=C(C(=O)c1ccco1)c1ccco1`: “inactive”; for `COc1ccc(C2C(=O)c3ccccc3C2=O)cc1`: “inactive”.
Turning to `O=S(=O)(Cl)c1c(Cl)cccc1Cl`, the Potency result is “inactive”.
The same measure for `Cc1ccc(S(=O)(=O)NC(=O)NC2CCCCC2)cc1`: “inactive”; for `CC(C)C(O)C(C)(C)CO` (stereo not given): “inactive”; for `CCC(CO)(CO)[N+](=O)[O-]`: “inactive”.
As to `CC(=O)NNC(C)=O`, the Potency result is “inactive”.
For `CCCCCCCCCCCC(=O)OCC(O)CO` (stereo not given) the value was “inactive”; for `COc1cc(OC)c2ccc(=O)oc2c1`, “inactive”.
For `O=C(O)CCS` the value was “inactive”; for `CC(C)(C(=O)c1cccnc1)c1cccnc1`, “inactive”.
The same measure for `CCCCCCCC/C=C\CCCCCCCC(=O)OCCO`: “inactive”.
With `O=C(CCS)OCC(COC(=O)CCS)(COC(=O)CCS)COC(=O)CCS`, the Potency result was “inactive”.
`CC1CCc2nccnc21` (stereo not given): the Potency entry is “inactive”.
Consider `Nc1ccc(F)cc1`, for which the Potency result is “inactive”.
For `COc1ccc2nc(S(=O)Cc3ncc(C)c(OC)c3C)[nH]c2c1` (stereo not given) the value was “inactive”; for `O=C(c1ccccc1)c1ccc(O)cc1`, 49.1 µM (active).
For `CC(C)C1CCC(C(=O)N[C@H](Cc2ccccc2)C(=O)O)CC1` (stereo not given in full) the value was “inactive”.
Take `CNc1c2c(nn1C)CCCC2`: the Potency result is “inactive”.
The same measure for `COC(=O)c1sccc1S(N)(=O)=O`: “inactive”.
For `ClC1=C(Cl)C1(Cl)Cl` the value was “inactive”.
The same measure for `CC(C)(O)CCc1ccccc1`: “inactive”; for `c1ccc(CCCc2ccncc2)cc1`: “inactive”.
